Consider 40 molecules from PubChem BioAssay (NCATS).

Calls of active or inactive are those of the source. How the calls were made is not given here.
Potency means the concentration at half of the fitted maximal effect.

The experiment has as its system HIV-1 nucleocapsid protein NCp7 (binding to TG oligonucleotide). Nature of the experiment: HIV Nucleocapsid (AID 346).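 Further: potency is for inhibitors that block NC binding and lower polarization.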 As to conditions: HIV-1 NC / fluorescein-TGTGTGTG probe, fluorescence polarization. The gist of the method: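 Fluorescence polarization readout: labelled TG4xF oligo (10 nM) with 100 nM nucleocapsid protein, high-salt (250mM NaCl) Hepes pH 7.5 buffer containing zinc and fresh reducing agents. Compounds added by pin tool; incubation 1 hr, room temperature.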
(Fluorescence polarisation rises when a labelled molecule tumbles more slowly, as on binding a larger partner.)
As for `CC(C)CN1CCCC2(CCN(C(=O)c3cccc(F)c3)CC2)C1`, the Potency was > 20 µM (inactive).

As to `COc1ccccc1-c1nccc(NCc2cccs2)n1`, the Potency was > 20 µM (inactive).

As for `Cc1nc2cnc(OCc3ccccc3)nc2n(CCc2ccccc2)c1=O`, the Potency is > 20 µM (inactive).

Consider `COc1ccc(Nc2ncc3nc(-c4cccs4)c(=O)n(Cc4cccc(OC)c4)c3n2)cc1`, for which the Potency is 16 µM (inactive).

Take `CC(C)CN1CC[C@@]2(CCCN(C(=O)c3cc(C(F)(F)F)cc(C(F)(F)F)c3)C2)C1`: the Potency is > 20 µM (inactive).

`O=C(c1cnccn1)N1CCC2(CCN(Cc3cc(C(F)(F)F)cc(C(F)(F)F)c3)CC2)CC1`: the Potency was > 20 µM (inactive).

For `CS(=O)(=O)N1CCC2(CC1)CN(Cc1ccc(C#N)cc1)C2`, the Potency was > 20 µM (inactive).

Turning to `COCC(=O)N1CCC[C@@]2(CCN(Cc3ccccc3)C2)C1`, the Potency was > 20 µM (inactive).

As to `Cn1cc(-c2nc3cnc(N4CCNCC4)nc3n(-c3ccccc3)c2=O)c2ccccc21`, the Potency was > 4 µM (inactive).

Take `Cc1nc2cnc(N(C)C)nc2n(-c2ccccc2)c1=O`: the Potency is > 4 µM (inactive).

For the molecule `CN(C)Cc1ccccc1-c1nc(N(C)C)c2ccccc2n1`, the Potency is > 20 µM (inactive).

`COc1ccccc1-c1cncnc1NCc1ccccc1`: the Potency was > 20 µM (inactive).

`c1ccc(-c2ccc(N3CCCC4(CCNCC4)C3)cc2)cc1`: the Potency was > 20 µM (inactive).

As for `CN(C)c1ncc2nc(CCc3ccccc3)c(=O)n(C[C@H]3CCCO3)c2n1`, the Potency is > 20 µM (inactive).

As for `CN(C)c1ncc2ncc(=O)n(Cc3cccs3)c2n1`, the Potency is > 20 µM (inactive).

In the case of `Cc1cnc(CNc2ncnc3ccc(-c4ccc5c(c4)OCO5)cc23)cn1`, the Potency was > 20 µM (inactive).

On to `COc1cccc(Nc2ncc3nc(-c4ccccc4)c(=O)n(C[C@H]4CCCO4)c3n2)c1`, for which the Potency is > 20 µM (inactive).

Take `CCNc1ncc2nc(C)c(=O)n(C3CC3)c2n1`: the Potency was > 20 µM (inactive).

For `c1nc(NC2CCNCC2)c2cc(-c3ccoc3)ccc2n1`, the Potency was > 20 µM (inactive).

On to `CS(=O)(=O)N1CCC2(CCCN(Cc3cc(C(F)(F)F)cc(C(F)(F)F)c3)C2)CC1`, for which the Potency was > 20 µM (inactive).

Consider `O=c1c(-c2ccc(Cl)cc2)nc2cnc(N3CCNCC3)nc2n1Cc1ccc(F)cc1`, for which the Potency is > 20 µM (inactive).

Regarding `CS(=O)(=O)Nc1cccc(-c2nc(NCc3cccs3)c3ccccc3n2)c1`, the Potency is > 20 µM (inactive).

`Cn1cccc1C(=O)N1CCC2(CCN(Cc3ccncc3)CC2)CC1`: the Potency is > 20 µM (inactive).

As to `CN1CCN(c2ncc3nc(-c4cc(F)cc(F)c4)c(=O)n(Cc4cccs4)c3n2)CC1`, the Potency is > 20 µM (inactive).

Take `CCNc1ncc2nc(-c3ccccc3)c(=O)n(CCC#N)c2n1`: the Potency was > 20 µM (inactive).

In the case of `COCCNc1nc(-c2ccccc2CN(C)C)nc2ccccc12`, the Potency is > 20 µM (inactive).

In the case of `CCNc1ncc2nc(-c3cccs3)c(=O)n(CCC#N)c2n1`, the Potency is 6.37 µM (active).

As for `CN(C)C(=O)c1ccc(-c2cc(N(C)Cc3ccco3)ncn2)cc1`, the Potency is > 20 µM (inactive).

With `Cc1ccccc1-c1nc(N2CCNCC2)c2ccccc2n1`, the Potency was > 20 µM (inactive).

Consider `O=C(c1cc(C(F)(F)F)cc(C(F)(F)F)c1)N1CCC2(CCCN(Cc3ccccc3)C2)CC1`, for which the Potency is > 20 µM (inactive).

In the case of `CN(C)c1ncc2nc(-c3ccc(F)cc3)c(=O)n(CCC#N)c2n1`, the Potency is > 4 µM (inactive).

Regarding `O=C(c1cnccn1)N1CCC[C@@]2(CCN(C(c3ccccc3)c3ccccc3)C2)C1`, the Potency is > 20 µM (inactive).

As to `Cc1noc(C)c1C(=O)N1CCC[C@@]2(CCN(c3cccc(-c4ccccc4)c3)C2)C1`, the Potency was > 20 µM (inactive).

As to `COCCn1c(=O)c(-c2cccc(C#N)c2)nc2cnc(OCc3ccccc3)nc21`, the Potency is > 20 µM (inactive).

As for `CCNc1ncc2nc(-c3cn(C)c4ccccc34)c(=O)n(-c3ccccc3)c2n1`, the Potency was 16.4 µM (inactive).

On to `Cn1c(=O)c(-c2cc(F)cc(F)c2)nc2cnc(N3CCNCC3)nc21`, for which the Potency is > 20 µM (inactive).

Consider `CNc1nc(-c2ccc3c(c2)OCO3)nc2ccccc12`, for which the Potency was > 20 µM (inactive).

Consider `COc1ccc(CNc2ncnc3ccc(-c4ccc5c(c4)OCO5)cc23)c(OC)c1`, for which the Potency was > 20 µM (inactive).

Turning to `N#CCCn1c(=O)c(-c2ccc(F)cc2)nc2cnc(N3CCNCC3)nc21`, the Potency was > 20 µM (inactive).

As for `O=c1c(CCc2ccccc2)nc2cnc(Oc3ccccc3)nc2n1C[C@H]1CCCO1`, the Potency was > 20 µM (inactive).
